SMILES strings stand for the structures. Several values for one entry are separate records, joined by “and”; a condition that tells them apart may be missing. Identical values can stand only once. Inconclusive results are not listed. Values without a mark were called inactive. Activity calls are given as the source filed them. The call rests on the fitted dose curve; tested in HEK293 reporter line.
Further: nearly all actives have a fitted effect of over 80% in size.
On the % scale 0 is the no-effect control and ±100 the full control effect; potency means the concentration at half of the fitted maximal effect.

The first assay is described as follows: qHTS for Inhibitors of the Functional Ribonucleoprotein Complex (vRNP) of Lassa (LASV) Arenavirus: Viability assay - alamar blue signal for LASV Primary Screen (AID 1347083). The following applies: cell viability, alamar blue fluorescence (LASV minigenome counter-screen); series mostly up to 57.5 µM; activity change, negative = reduced viability: at the top concentration.
As to `CCOC(=O)[C@H](CCc1ccccc1)N[C@@H](C)C(=O)N1Cc2cc(OC)c(OC)cc2C[C@H]1C(=O)O`, the “activity change, negative = reduced viability” value was 2.3%.
Same read-out and setting: then `CCCCN1C[C@H](O)[C@@H](O)[C@H](O)[C@H]1CO`, with 2.57%.
For `CCCCNc1ccc(C(=O)OCCOCCOCCOCCOCCOCCOCCOCCOCCOC)cc1`, the “activity change, negative = reduced viability” value was -25.7%.
Turning to `CC(C)n1c(C=C[C@H](O)C[C@H](O)CC(=O)O)c(-c2ccc(F)cc2)c2ccccc21`, the Potency is 2430 nM (active).
With `C[C@@H]1CC(=O)NN=C1c1ccc(NN=C(C#N)C#N)cc1`, the Potency entry was “inactive”.
Take `CCOC(=O)[C@H](CCc1ccccc1)N[C@@H](C)C(=O)N1Cc2ccccc2C[C@H]1C(=O)O`: the “activity change, negative = reduced viability” value was -4.08%.
For `O=C1c2c(O)ccc(O)c2C(=O)c2c(NCCNCCO)ccc(NCCNCCO)c21`, the Potency is 685 nM (active) and 891 nM (active) and 1.78 µM (active).
Consider `CC1=C(C(=O)O)N2C(=O)[C@@H](NC(=O)[C@H](N)c3ccccc3)[C@H]2SC1`, for which the “activity change, negative = reduced viability” value is 4.49%.
As to `COc1ccc([C@@H]2Sc3ccccc3N(CCN(C)C)C(=O)[C@@H]2OC(C)=O)cc1`, the Potency entry is “inactive”.
`O=C1Nc2ccc(Cl)cc2[C@@](C#CC2CC2)(C(F)(F)F)O1`: the “activity change, negative = reduced viability” value was -17.4%.
As to `Cc1ccccc1C(=O)Nc1ccc(C(=O)N2CCCC(O)c3cc(Cl)ccc32)c(C)c1` (centres undefined), the “activity change, negative = reduced viability” value is -1.36%.
Take `Cc1cnc(C(=O)NCCc2ccc(S(=O)(=O)NC(=O)NC3CCCCC3)cc2)cn1`: the Potency entry was “inactive”.
Turning to `Cc1onc(-c2c(Cl)cccc2Cl)c1C(=O)N[C@@H]1C(=O)N2[C@@H]1SC(C)(C)[C@@H]2C(=O)O`, the “activity change, negative = reduced viability” value was 4.1%.
Regarding `C[C@@H](O)[C@H]1C(=O)N2C(C(=O)O)=C(S[C@@H]3CN[C@H](CNS(N)(=O)=O)C3)[C@H](C)[C@H]12`, the “activity change, negative = reduced viability” value was 1.71%.
For `C1N2CN3CN1CN(C2)C3`, the “activity change, negative = reduced viability” value was -7.87%.
On to `CC[C@@]1(c2ccccc2)NC(=O)N(C)C1=O`, for which the “activity change, negative = reduced viability” value was -80.8%.
`CN(C)C(=N)N=C(N)N`: the Potency entry is “inactive”.
Still for that read-out and setting: then `Cc1ccc2c(n1)Oc1ccc(C(C)C(=O)OCC(=O)N(C)C)cc1C2` (centres undefined), with “inactive”.
Take `CC(C)Nc1cccnc1N1CCN(C(=O)c2cc3cc(NS(C)(=O)=O)ccc3[nH]2)CC1`: the “activity change, negative = reduced viability” value is -34.8%.
On to `CCC(=O)O[C@H]1[C@H](O[C@@H]2[C@@H](C)[C@H](O[C@H]3C[C@@](C)(OC)[C@@H](O)[C@H](C)O3)[C@@H](C)C(=O)O[C@H](CC)[C@@](C)(O)[C@H](O)[C@@H](C)C(=O)[C@H](C)C[C@@]2(C)O)O[C@H](C)C[C@@H]1N(C)C`, for which the “activity change, negative = reduced viability” value is 17.2%.
For the molecule `CNC1(C)C2CCC(C2)C1(C)C` (centres undefined), the Potency entry was “inactive”.
Turning to `CCN(CC)C(=S)SSC(=S)N(CC)CC`, the Potency was 122 nM (active).
Regarding `NC(=O)c1cn(Cc2c(F)cccc2F)nn1`, the Potency entry was “inactive”.
With `COc1ccc2nc(S(=O)Cc3ncc(C)c(OC)c3C)[nH]c2c1` (centres undefined), the “activity change, negative = reduced viability” value is -2.61%.
Consider `O=C(O)C1(C(=O)O)CCC1.[NH2-].[NH2-].[Pt+2]`, for which the “activity change, negative = reduced viability” value was -1.97%.
For the molecule `CCCNCC(O)COc1ccccc1C(=O)CCc1ccccc1` (centres undefined), the Potency entry was “inactive”.
As for `O=NN(CCCl)C(=O)NC1CCCCC1`, the Potency result was “inactive”.
For the molecule `CC(N)C12CC3CC(CC(C3)C1)C2` (centres undefined), the Potency result is “inactive”.
As to `Nc1[nH]c(=O)ncc1F`, the “activity change, negative = reduced viability” value was -4.99%.
As for `O=C(NCCN1CCOCC1)c1ccc(Cl)cc1`, the Potency result was “inactive”.
The same measure, in the same setting: with `Nc1nc2c(ncn2COCCO)c(=O)[nH]1` the entry was “inactive”.
On to `COc1cc2nc(N3CCN(C(=O)C4COc5ccccc5O4)CC3)nc(N)c2cc1OC` (centres undefined), for which the Potency result is “inactive”.
Take `CC(C)(C)NC(=O)[C@@H]1CN(Cc2cccnc2)CCN1C[C@@H](O)C[C@@H](Cc1ccccc1)C(=O)N[C@H]1c2ccccc2C[C@H]1O`: the “activity change, negative = reduced viability” value was -5.97%.
In the case of `Cc1nc(-c2ccc(OCC(C)C)c(C#N)c2)sc1C(=O)O`, the Potency entry was “inactive”.
For `Cc1cn([C@H]2C[C@H](N=[N+]=[N-])[C@@H](CO)O2)c(=O)[nH]c1=O`, the Potency result is “inactive”.
For `CN(C)CCc1c[nH]c2ccc(C[C@H]3COC(=O)N3)cc12`, the Potency result is “inactive”.
Regarding `CC[C@]1(O)C[C@H]2CN(CCc3c([nH]c4ccccc34)[C@@](C(=O)OC)(c3cc4c(cc3OC)N(C=O)[C@H]3[C@@](O)(C(=O)OC)[C@H](OC(C)=O)[C@]5(CC)C=CCN6CC[C@]43[C@@H]65)C2)C1`, the Potency was 15.3 nM (active).

The next assay in a line: qHTS for Inhibitors of the Functional Ribonucleoprotein Complex (vRNP) of Lymphocytic Choriomeningitis Arenaviruses (LCMV): Viability assay - alamar blue signal for LCMV Primary Screen (AID 1347085). As to conditions: alamar blue viability counter-screen, LCMV vRNP screen cells; series mostly up to 57.5 µM; activity change, negative = lower viability: at the top concentration.
As to `CCOC(=O)[C@H](CCc1ccccc1)N[C@@H](C)C(=O)N1Cc2cc(OC)c(OC)cc2C[C@H]1C(=O)O`, the “activity change, negative = lower viability” value is 1.09%.
Still for that read-out and setting: then `CCCCN1C[C@H](O)[C@@H](O)[C@H](O)[C@H]1CO`, with 8.57%; and `CCCCNc1ccc(C(=O)OCCOCCOCCOCCOCCOCCOCCOCCOCCOC)cc1`, with -3.98%.
Regarding `CC(C)n1c(C=C[C@H](O)C[C@H](O)CC(=O)O)c(-c2ccc(F)cc2)c2ccccc21`, the Potency is 7690 nM (active).
For the molecule `C[C@@H]1CC(=O)NN=C1c1ccc(NN=C(C#N)C#N)cc1`, the Potency result was “inactive”.
In the case of `CCOC(=O)[C@H](CCc1ccccc1)N[C@@H](C)C(=O)N1Cc2ccccc2C[C@H]1C(=O)O`, the “activity change, negative = lower viability” value was -0.253%.
Consider `O=C1c2c(O)ccc(O)c2C(=O)c2c(NCCNCCO)ccc(NCCNCCO)c21`, for which the Potency is 1.37 µM (active) and 1.26 µM (active).
`CC1=C(C(=O)O)N2C(=O)[C@@H](NC(=O)[C@H](N)c3ccccc3)[C@H]2SC1`: the “activity change, negative = lower viability” value was 2.48%.
As to `COc1ccc([C@@H]2Sc3ccccc3N(CCN(C)C)C(=O)[C@@H]2OC(C)=O)cc1`, the Potency result was “inactive”.
For the molecule `O=C1Nc2ccc(Cl)cc2[C@@](C#CC2CC2)(C(F)(F)F)O1`, the “activity change, negative = lower viability” value is -12.8%.
On to `Cc1ccccc1C(=O)Nc1ccc(C(=O)N2CCCC(O)c3cc(Cl)ccc32)c(C)c1` (centres undefined), for which the “activity change, negative = lower viability” value is 0.164%.
On to `Cc1cnc(C(=O)NCCc2ccc(S(=O)(=O)NC(=O)NC3CCCCC3)cc2)cn1`, for which the Potency result was “inactive”.
With `Cc1onc(-c2c(Cl)cccc2Cl)c1C(=O)N[C@@H]1C(=O)N2[C@@H]1SC(C)(C)[C@@H]2C(=O)O`, the “activity change, negative = lower viability” value was 6.41%.
`C[C@@H](O)[C@H]1C(=O)N2C(C(=O)O)=C(S[C@@H]3CN[C@H](CNS(N)(=O)=O)C3)[C@H](C)[C@H]12`: the “activity change, negative = lower viability” value is 8.97%.
On the same count and under the same terms, with `C1N2CN3CN1CN(C2)C3` the figure was -0.692%.
`CC[C@@]1(c2ccccc2)NC(=O)N(C)C1=O`: the “activity change, negative = lower viability” value is -96%.
Consider `CN(C)C(=N)N=C(N)N`, for which the “activity change, negative = lower viability” value is 18.1%.
`Cc1ccc2c(n1)Oc1ccc(C(C)C(=O)OCC(=O)N(C)C)cc1C2` (centres undefined): the Potency entry was “inactive”.
In the case of `CC(C)Nc1cccnc1N1CCN(C(=O)c2cc3cc(NS(C)(=O)=O)ccc3[nH]2)CC1`, the “activity change, negative = lower viability” value was -3.08%.
Consider `CCC(=O)O[C@H]1[C@H](O[C@@H]2[C@@H](C)[C@H](O[C@H]3C[C@@](C)(OC)[C@@H](O)[C@H](C)O3)[C@@H](C)C(=O)O[C@H](CC)[C@@](C)(O)[C@H](O)[C@@H](C)C(=O)[C@H](C)C[C@@]2(C)O)O[C@H](C)C[C@@H]1N(C)C`, for which the “activity change, negative = lower viability” value was 3.81%.
As for `CNC1(C)C2CCC(C2)C1(C)C` (centres undefined), the Potency entry was “inactive”.
In the case of `CCN(CC)C(=S)SSC(=S)N(CC)CC`, the Potency was 863 nM (active).
Still for that read-out and setting: then `NC(=O)c1cn(Cc2c(F)cccc2F)nn1`, with “inactive”.
As for `COc1ccc2nc(S(=O)Cc3ncc(C)c(OC)c3C)[nH]c2c1` (centres undefined), the “activity change, negative = lower viability” value was 9.43%.
With `O=C(O)C1(C(=O)O)CCC1.[NH2-].[NH2-].[Pt+2]`, the “activity change, negative = lower viability” value was -4.37%.
`CCCNCC(O)COc1ccccc1C(=O)CCc1ccccc1` (centres undefined): the Potency result was “inactive”.
Same read-out and setting: with `O=NN(CCCl)C(=O)NC1CCCCC1` the entry was “inactive”; with `CC(N)C12CC3CC(CC(C3)C1)C2` (centres undefined), “inactive”.
Turning to `Nc1[nH]c(=O)ncc1F`, the “activity change, negative = lower viability” value was -5.71%.
For the molecule `O=C(NCCN1CCOCC1)c1ccc(Cl)cc1`, the Potency entry is “inactive”.
In the case of `Nc1nc2c(ncn2COCCO)c(=O)[nH]1`, the Potency entry was “inactive”.
Take `COc1cc2nc(N3CCN(C(=O)C4COc5ccccc5O4)CC3)nc(N)c2cc1OC` (centres undefined): the Potency entry was “inactive”.
Turning to `CC(C)(C)NC(=O)[C@@H]1CN(Cc2cccnc2)CCN1C[C@@H](O)C[C@@H](Cc1ccccc1)C(=O)N[C@H]1c2ccccc2C[C@H]1O`, the “activity change, negative = lower viability” value was -10.9%.
Regarding `Cc1nc(-c2ccc(OCC(C)C)c(C#N)c2)sc1C(=O)O`, the Potency result was “inactive”.
In the case of `Cc1cn([C@H]2C[C@H](N=[N+]=[N-])[C@@H](CO)O2)c(=O)[nH]c1=O`, the Potency result is “inactive”.
`CN(C)CCc1c[nH]c2ccc(C[C@H]3COC(=O)N3)cc12`: the Potency result is “inactive”.
Take `CC[C@]1(O)C[C@H]2CN(CCc3c([nH]c4ccccc34)[C@@](C(=O)OC)(c3cc4c(cc3OC)N(C=O)[C@H]3[C@@](O)(C(=O)OC)[C@H](OC(C)=O)[C@]5(CC)C=CCN6CC[C@]43[C@@H]65)C2)C1`: the Potency is 6.1 nM (active).

The values are drawn from PubChem BioAssay (NCATS).
